# In PubChem BioAssay (NCI):
# This is part of a sample that, as a whole, favours compounds with a hit. Of some 79,000 tested, about 15% had one in any assay. Values without a mark were called inactive. The source made the active and inactive calls. Cut-off read from the data, not from the text of the source: active = growth inhibition above about 70%; inactive = the rest.
# Tests used:
# [1] = NCI Yeast Anticancer Drug Screen. Data for the rad50 strain (AID 155);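 note: 0% = growth of vehicle-only cultures of the same strain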; conditions: S. cerevisiae rad50 strain growth inhibition, active compounds read high
# How it was run: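 Yeast carrying a defined DNA repair defect were exposed to test compounds, and growth was compared with vehicle-treated controls to give percent inhibition.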
# [2] = NCI Yeast Anticancer Drug Screen. Data for the mec2-1 strain (AID 157); conditions: S. cerevisiae mec2-1 strain, active compounds read high
# How it was run: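 Each compound was tested on mec2-1 yeast, a strain altered in DNA damage repair or cell cycle control. Growth inhibition is reported relative to vehicle.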
# [3] = NCI Yeast Anticancer Drug Screen. Data for the sgs1 mgt1 strain (AID 161);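 note: 0% = growth of cultures given vehicle only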; conditions: S. cerevisiae sgs1 mgt1 strain, active compounds read high
# How it was run: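 Genetically altered yeast, compound exposure, growth inhibition relative to vehicle.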
# [4] = NCI Yeast Anticancer Drug Screen. Data for the cln2 rad14 strain (AID 165);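 note: 0% = growth equal to vehicle treated cultures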; conditions: S. cerevisiae cln2 rad14 strain, active compounds read high
# How it was run: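 Test compounds were added to cln2 rad14 yeast cultures; inhibition of growth was then determined by comparison with vehicle treatment.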
# [5] = NCI Yeast Anticancer Drug Screen. Data for the bub3 strain (AID 167); conditions: S. cerevisiae bub3 mutant strain, active compounds read high
# How it was run: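 Compounds were applied to a genetically altered yeast strain carrying a cell-cycle control defect. Growth inhibition was scored against vehicle-treated controls.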
# [6] = NCI Yeast Anticancer Drug Screen. Data for the mlh1 rad18 strain (AID 175); conditions: S. cerevisiae mlh1 rad18 strain growth inhibition, active compounds read high
# How it was run: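 Inhibition values reflect reduced growth of mutant yeast versus vehicle-treated controls following compound exposure; the mutations affect DNA damage repair.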
# [7] = at 5.0 µM (retest, dose inferred, filed as 0.5)
# [8] = at 50.0 µM (retest, dose inferred, filed as 5.0)
Structure (SMILES),"growth inhibition [1, 7]","growth inhibition [1, 8]",growth inhibition ([1]; at 50.0 µM),"growth inhibition [2, 7]","growth inhibition [2, 8]",growth inhibition ([2]; at 50.0 µM),"growth inhibition [3, 7]","growth inhibition [3, 8]",growth inhibition ([3]; at 50.0 µM),"growth inhibition [4, 7]","growth inhibition [4, 8]",growth inhibition ([4]; at 50.0 µM),"growth inhibition [5, 7]","growth inhibition [5, 8]",growth inhibition ([5]; at 50.0 µM),"growth inhibition [6, 7]","growth inhibition [6, 8]",growth inhibition ([6]; at 50.0 µM)
CCCCOC(=O)c1ccc(O)c(OC)c1,3%,-13%,-19.8%,-10%,4%,-3.2%,0%,6%,5.25%,-5%,2%,-43.9%,85% (active),96% (active),95.7% (active),0%,3%,-11.2%
Cn1c(=O)cc[nH]c1=O,-1%,3%,4.85%,0%,-1%,3.9%,0%,2%,5.45%,0%,-1%,-0.75%,1%,-5%,98.8% (active),-5%,1%,14.2%
Cc1cc2c(c(C(N)=O)c1C)-c1cccc(F)c1C2=O,4%,47%,77.4% (active),4%,20%,7.15%,20%,20%,37.6%,-1%,14%,75.5% (active),2%,32%,16%,1%,32%,90.5% (active)
CCCCC(CCc1ccccc1[N+](=O)[O-])(C(C)=O)C(=O)OCC (stereo not given),4%,-15%,61%,4%,-3%,15.7%,-3%,14%,33.6%,1%,-11%,-12.2%,15%,38%,80.5% (active),5%,3%,58.8%
O=C(c1ccc(O)c(Br)c1)c1cc(Br)ccc1O,66%,98% (active),95.7% (active),77% (active),98% (active),96.9% (active),73% (active),98% (active),97.8% (active),86% (active),99% (active),95.3% (active),85% (active),97% (active),96% (active),78% (active),98% (active),95.9% (active)
CCN(CC)CCOc1c(I)cc(I)cc1I,2%,98% (active),84.3% (active),0%,98% (active),82.4% (active),12%,99% (active),96.5% (active),7%,98% (active),98.2% (active),6%,98% (active),84.8% (active),1%,99% (active),99.2% (active)
Cc1csc2c1C(=O)c1ccsc1C2=O,54%,97% (active),88.8% (active),50%,99% (active),91.5% (active),72% (active),99% (active),92.2% (active),31%,98% (active),90.8% (active),86% (active),98% (active),91.5% (active),65%,99% (active),91.1% (active)
CCCCCCCCCCCCCCCCCCNC(=S)/N=C/c1c(O)cc(C)oc1=O,1%,15%,16.1%,8%,38%,-13.7%,-15%,8%,57%,7%,-13%,-30.1%,-2%,-8%,18.9%,10%,29%,15.9%
CC(C)(C)NCc1cc(C(C)(C)C)cc(-c2ccc(Cl)cc2)c1O,26%,92% (active),84.8% (active),13%,91% (active),88.4% (active),7%,88% (active),86.5% (active),44%,55%,76.8% (active),12%,91% (active),83.9% (active),25%,93% (active),84.6% (active)
C=CC(C)(CCC=C(C)C)OC(=O)Nc1ccccc1 (stereo not given),19%,-13%,-7.2%,2%,-25%,-12.7%,-10%,13%,16.1%,-2%,6%,-7.95%,0%,-14%,8.05%,-2%,24%,-4.25%
